# FLuc counter – qHTS profiling assay for firefly luciferase inhibitor/activator using purifed enzyme and Km concentrations of substrates (counterscreen for miR-21 project) | purified FLuc, Km substrates, luminescence inhibition | Potency, µM (highest dose often 57.5 µM), without a hit: top-dose activity change, negative = inhibition, hits mostly inhibitors | 360,000 tested, 6.9% active | AID 588342, 2011;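 note: plate controls were vehicle for no effect and reference inhibitor for full effect; nearly all actives have a fitted effect of over 55% in size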
# Target sequence (P08659 whole entry, looked up): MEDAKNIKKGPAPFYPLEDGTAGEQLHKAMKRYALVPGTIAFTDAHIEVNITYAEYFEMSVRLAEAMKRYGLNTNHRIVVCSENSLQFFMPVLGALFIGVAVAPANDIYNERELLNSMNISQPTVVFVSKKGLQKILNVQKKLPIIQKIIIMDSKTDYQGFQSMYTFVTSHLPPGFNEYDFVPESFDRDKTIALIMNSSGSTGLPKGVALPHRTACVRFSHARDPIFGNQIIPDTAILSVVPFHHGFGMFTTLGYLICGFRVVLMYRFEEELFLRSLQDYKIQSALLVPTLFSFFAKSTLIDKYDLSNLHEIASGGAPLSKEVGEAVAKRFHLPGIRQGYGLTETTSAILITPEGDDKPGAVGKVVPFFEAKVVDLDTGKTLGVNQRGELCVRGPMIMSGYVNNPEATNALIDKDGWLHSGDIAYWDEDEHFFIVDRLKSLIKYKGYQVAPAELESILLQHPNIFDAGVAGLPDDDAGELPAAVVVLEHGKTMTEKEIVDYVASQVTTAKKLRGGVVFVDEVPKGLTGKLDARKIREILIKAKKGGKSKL
#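 Purified P. pyralis luciferase, 10 nM final, with Km-level 10 uM D-luciferin and 10 uM ATP in 50 mM Tris acetate pH 7.5, 10 mM Mg acetate, 0.01% Tween-20, 0.05% BSA; 6-point qHTS titration about 60 µM downward; luminescence read.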
# NPC1 prom act – qHTS Assay for NPC1 Promoter Activators; Huh7 NPC1 promoter luciferase reporter, 24 h; Potency, µM (titrated, usually from 9.22 µM), for inactives: at the highest dose activation, hits mostly activators; 320,000 tested, 2.4% active; AID 485313, 2010; note: % of control where 0% means no effect; nearly all actives have a fitted effect of over 60% in size
#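 Luminescence from an NPC1 promoter-driven luciferase reporter in stably transfected Huh7 cells was measured after 24 h compound treatment at 37 °C, followed by 10 min ambient incubation with luciferase detection reagent.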
# Rab9 prom act – qHTS Assay for Rab9 Promoter Activators; 320,000 tested, 2.8% active; Potency, µM (top dose mostly 9.22 µM), for the others: at the highest dose activation, negative = inhibition, hits mostly activators; Huh7 Rab9 promoter-luciferase reporter, luminescence, 24 h; note: % of control where 0% means no effect; nearly all actives have a fitted effect of over 60% in size
#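 Measured in stably transfected Huh7 cells bearing a Rab9 promoter–luciferase construct: 24 h compound treatment at 37 °C, followed by luminescence detection.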
# ELG1 repair inh – qHTS screen for small molecules that inhibit ELG1-dependent DNA repair in human embryonic kidney (HEK293T) cells expressing luciferase-tagged ELG1; HEK293T ELG1-luciferase reporter, luminescence, 16 h; DNA damage induced by 5-fluorouridine; Potency, µM (titrated, usually from 46.1 µM), for the others: at the highest dose activity change, negative = inhibition, actives largely listed as inhibitors; 330,000 tested, 2.3% active; AID 504467, 2011; note: % is set by controls: 0 for no effect and ±100 for the full control effect; nearly all actives have a fitted effect of over 55% in size
#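 Reporter activity after DNA damage by 5-fluorouridine is monitored. Compound-treated cells incubate 16 hr at 37 °C, then ONE-Glo is added for 30 min before luminescence reading.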
# ELG1 genotox – qHTS screen for small molecules that induce genotoxicity in human embryonic kidney (HEK293T) cells expressing luciferase-tagged ELG1. HEK293T ELG1-luciferase reporter, luminescence, 16 h. Potency, µM (doses to about 46 µM), for the others: at the highest dose activity change, positive = activation, usual class: activators. 330,000 tested, 1.3% active; note: % of control where 0% means no effect; nearly all actives have a fitted effect of over 60% in size
#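 Screening used a luciferase reporter fused to human ELG1 in HEK293T cells. Luminescence was read on a CCD plate imager after 16 hr exposure and 30 min ONE-Glo incubation.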
# SMN2 splice enh – qHTS Assay for Enhancers of SMN2 Splice Variant Expression. 210,000 tested, 2.8% active. Potency, µM (titrated, usually from 46.1 µM), for inactives: at the highest dose activity change, positive = activation, usual class: activators. HEK293 SMN2-luciferase splicing reporter, luminescence, 30-36 h; note: % of control where 0% means no effect; nearly all actives have a fitted effect of over 55% in size
#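 HEK293 cells carry an SMN2 […]–luciferase reporter in which exon 7 inclusion puts luciferase in frame. Cells were plated 10-12 h before compound addition, then incubated 30-36 h at 37C. ONE-Glo luminescence was read; sodium butyrate at 4.5 mM final served as control.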
# * = called active by the depositor; ? = inconclusive; . = no result given; [ ] = another dose, or the depositor's remark. An excerpt weighted towards active compounds, which were near 9.2% of everything screened. Calls come from the whole dose curve; as a rule, active = well fitted curve in the direction sought with a large enough effect; inconclusive = small, poorly fitted or top-dose-only effect, or another doubt; inactive = no such curve, though single readings can be large; an effect the other way counts as inactive or inconclusive. Potency is the fitted concentration of half-maximal effect.
SMILES,FLuc counter,NPC1 prom act,Rab9 prom act,ELG1 repair inh,ELG1 genotox,SMN2 splice enh
O=C(Cc1ccccc1)NNC(=O)Nc1ccc(Cl)c(Cl)c1,0%,-2%,-9%,-26%,-6%,5%
COC(=O)c1cc(NC(=O)c2cc(-c3ccc(C(F)(F)F)cc3)oc2C(F)(F)F)ccc1N1CCOCC1,1%,-6%,-12%,?,-11%,.
Cc1cc(NC(=O)c2ccco2)sc1C,5.4µM*,2µM*,2µM*,?,?,.
Fc1ccc(-c2cc(-c3cccs3)cc(-c3ccccc3)n2)cc1,-5%,0%,-8%,?,-2%,.
O=C(NCc1csc(-c2cccs2)n1)c1ccccc1,?,?,23%,?,12%,.
Cc1ccc(-c2nc3cc(C(C)C)ccc3o2)cc1NC(=O)c1cc2ccccc2o1,2.4µM*,.,.,.,.,-8%
C/C(=N\NC(=O)c1ccc(Cl)cc1)c1ccccn1,7.6µM*,?,-20%,?,3.3µM*,.
Cc1cc(-c2ccccc2)cc(-c2ccccc2)[n+]1C,2%,-14%,-12%,12µM*,-8%,-31%
NS(=O)(=O)c1ccc(NC(=O)Nc2cccc3ccccc23)cc1,-10%,0%,-8%,-2%,3%,-7%[9.22 µM]
O=C(Nc1ccc(Cl)cc1)c1ccc(-c2ccccn2)s1,?,1.6µM*,2.8µM*,?,23%,.
Cc1nc2ccc(NC(=O)c3cccc(S(=O)(=O)N(C)c4ccccc4)c3)cc2s1,-1%,-2%,1%,18µM*,-9%,-9%[1.84 µM]
O=C(Nc1ccc(N2CCOCC2)cc1)c1cc2ccccc2o1,5.4µM*,3.5µM*,1.8µM*,?,?,2.8µM*
O=C(NCc1ccccc1Cl)C1CCN(S(=O)(=O)N2CCCCCC2)CC1,-2%,-3%,-3%,18µM*,-1%,-22%
CCOC(=O)c1c(-c2ccc(C)o2)csc1NC(=O)CN(C)CC(=O)Nc1ccc(C)cc1,1%,-1%,29%,15µM*,13%,-4%
CCCCOC(=O)c1ccc(NC(C)=O)cc1,?,19%,1%,?,3%,15%
Brc1ccccc1-c1nnc(SCc2nc3ccccc3s2)o1,7.6µM*,22%,?,?,?,14µM*
O=C(CCC(=O)Nc1ccc(F)cc1)N/N=C/c1ccc(F)cc1,-1%,-2%,0%,1%,3%,.
CC(C)(C)c1ccc(-n2ncc3c2CCCC3NC(=O)c2csnn2)cc1 (stereo not drawn),-5%,-7%,-5%,4%,-4%,.
N/C(=N\OC(=O)Nc1ccc(Cl)cc1)c1ncc(C(F)(F)F)cc1Cl,?,-2%,1%,?,?,-5%
COc1cccc(NC(=S)N(CCc2c(C)[nH]c3ccc(C)cc23)Cc2cccs2)c1,1%,0%,-3%,?,-5%,-19%
CCOC(=O)C(C)n1cnc2c(oc3ccccc32)c1=O (stereo not drawn),-19%,11%,8%,25%,4%,-11%
Cc1c([N+](=O)[O-])c2ccc(O)cc2n1-c1ccccc1,2%,3%,2%,4.6µM*,-9%,.
COc1ccc(/C=C(\C#N)C(=O)Nc2cc(S(=O)(=O)N3CCCCC3)ccc2N2CCCCC2)cc1,0%,-3%,-7%,3%,0%,-15%
O=C(N/N=C/c1ccccc1C(F)(F)F)c1ccc2nc[nH]c2c1,?,?,?,?,12%,.
CC1CCN(C(=O)COC(=O)c2n[nH]c3ccccc23)CC1,?,3.5µM*,3.2µM*,?,?,?
SMILES,FLuc counter,NPC1 prom act,Rab9 prom act,ELG1 repair inh,ELG1 genotox,SMN2 splice enh
Cc1ccc(NC2Sc3ccccc3NC2=O)cc1 (stereo not drawn),2.1µM*,4µM*,1.4µM*,?,?,11µM*
O=C(N/N=C/c1ccc(Br)s1)c1ccc([N+](=O)[O-])cc1,-2%,-22%,-25%,5.8µM*,-7%,-29%
COc1ccc(CNC(=O)c2ccc3c(c2)CCN3S(=O)(=O)c2ccc(C)cc2)cc1,-2%,.,.,.,.,-22%
CCN(CC(=O)Nc1ccc2c(c1)OCCO2)C(=O)c1ccc(S(=O)(=O)N(C)C)cc1,4%,3%,-1%,2%,-2%,.
CC(C)C(=O)Nc1cccc(NC(=S)NC(=O)c2ccc3c(c2)OCO3)c1,6%,1%,-2%,-3%,4%,.
Cc1nc2ccc(S(=O)(=O)Nc3cccc(-c4nc5cccnc5s4)c3C)cc2s1,?,-6%,-2%,5%,-3%,-75%
CCOc1ccc(NC(=O)c2ccc(-c3ccccc3)s2)cc1,-7%,.,.,.,.,3%
COc1cccc(-c2c(C(=O)N/N=C/c3ccc(C)o3)nnn2-c2nonc2N)c1,-15%,0%,-4%,5%,-3%,.
CC(C)=CC(=O)Nc1nnc(C(C)C)s1,12µM*,3.2µM*,2.5µM*,?,?,11µM*
O=C1C=C(c2cccc3c2sc2ccccc23)C[C@@H](c2ccc(F)cc2)C1,6%,-2%,-3%,13µM*,-1%,.
Cn1c(COc2ccc(C(=O)O)cc2)nc2ccccc21,-20%,-4%,0%[1.84 µM],13%,0%,.
Cc1ccc(C(=O)N/N=C\c2sccc2C)cn1,17µM*,?,?,?,?,?
COc1ccc(CCNc2nc(-c3sc(N)nc3C)cs2)cc1OC,?,-1%,-3%,?,-6%,-3%
O=C(NC(=S)Nc1ccccc1N1CCOCC1)c1sc2ccccc2c1Cl,4%,-1%,-5%,15%,-2%,-35%
NNC(=O)c1ccc2nc(-c3ccc(Br)cc3)cn2c1,9.5µM*,0.4µM*,0.5µM*,?,?,11µM*
COc1ccc(C(=O)CSc2cc(C)nc(SCC(=O)c3ccc(C)cc3)n2)cc1,2%,-20%,0%,5.2µM*,0%,-84%
Fc1ccc(-c2cnc(-c3cccs3)o2)cc1,6µM*,4µM*,3.5µM*,?,?,17%
Clc1ccc(Br)cc1-c1nc(-c2ccncc2)no1,?,2%,22%,?,21µM*,?
CSC(C1CCCC1)n1nnc2ccccc21 (stereo not drawn),7%,-1%,-2%,3%,-2%,.
